The supplement of paper PMC3150612
± gives the standard deviation of the averaged measurements.

Assays:
Drosophila melanogaster [1] = assay: olfactory response index (dipstick assay) (fraction of flies (RI; 1 aversion, 0.5 indifferent, 0 attraction)); higher = stronger aversion to the odorant; settings: odorant concentration: 1% v/v, male
Drosophila melanogaster [2] = assay: as above; settings: odorant concentration: 1% v/v, female
[3] = genotype (tubulin-GAL4 x UAS-RNAi line; control = progenitor): A5
[4] = genotype (tubulin-GAL4 x UAS-RNAi line; control = progenitor): control
[5] = genotype (tubulin-GAL4 x UAS-RNAi line; control = progenitor): obp 18a
[6] = genotype (tubulin-GAL4 x UAS-RNAi line; control = progenitor): obp 22a
[7] = genotype (tubulin-GAL4 x UAS-RNAi line; control = progenitor): obp 28a
[8] = genotype (tubulin-GAL4 x UAS-RNAi line; control = progenitor): obp 56a
[9] = genotype (tubulin-GAL4 x UAS-RNAi line; control = progenitor): obp 56c
[10] = genotype (tubulin-GAL4 x UAS-RNAi line; control = progenitor): obp 56f
[11] = genotype (tubulin-GAL4 x UAS-RNAi line; control = progenitor): obp 57a
[12] = genotype (tubulin-GAL4 x UAS-RNAi line; control = progenitor): obp 57b
[13] = genotype (tubulin-GAL4 x UAS-RNAi line; control = progenitor): obp 58c
[14] = genotype (tubulin-GAL4 x UAS-RNAi line; control = progenitor): obp 59a
[15] = genotype (tubulin-GAL4 x UAS-RNAi line; control = progenitor): obp 83a
[16] = genotype (tubulin-GAL4 x UAS-RNAi line; control = progenitor): obp 83c
[17] = genotype (tubulin-GAL4 x UAS-RNAi line; control = progenitor): obp 93a
[18] = genotype (tubulin-GAL4 x UAS-RNAi line; control = progenitor): obp 99b
[19] = genotype (tubulin-GAL4 x UAS-RNAi line; control = progenitor): obp 56h
[20] = genotype (tubulin-GAL4 x UAS-RNAi line; control = progenitor): obp 58b

Row | SMILES | olfactory response index (Drosophila melanogaster [1]; [3]) | olfactory response index (Drosophila melanogaster [1]; [4]) | olfactory response index (Drosophila melanogaster [1]; [5]) | olfactory response index (Drosophila melanogaster [1]; [6]) | olfactory response index (Drosophila melanogaster [1]; [7]) | olfactory response index (Drosophila melanogaster [1]; [8]) | olfactory response index (Drosophila melanogaster [1]; [9]) | olfactory response index (Drosophila melanogaster [1]; [10]) | olfactory response index (Drosophila melanogaster [1]; [11]) | olfactory response index (Drosophila melanogaster [1]; [12]) | olfactory response index (Drosophila melanogaster [1]; [13]) | olfactory response index (Drosophila melanogaster [1]; [14]) | olfactory response index (Drosophila melanogaster [1]; [15]) | olfactory response index (Drosophila melanogaster [1]; [16]) | olfactory response index (Drosophila melanogaster [1]; [17]) | olfactory response index (Drosophila melanogaster [1]; [18]) | olfactory response index (Drosophila melanogaster [1]; [19]) | olfactory response index (Drosophila melanogaster [2]; [3]) | olfactory response index (Drosophila melanogaster [2]; [4]) | olfactory response index (Drosophila melanogaster [2]; [5]) | olfactory response index (Drosophila melanogaster [2]; [6]) | olfactory response index (Drosophila melanogaster [2]; [7]) | olfactory response index (Drosophila melanogaster [2]; [8]) | olfactory response index (Drosophila melanogaster [2]; [9]) | olfactory response index (Drosophila melanogaster [2]; [10]) | olfactory response index (Drosophila melanogaster [2]; [11]) | olfactory response index (Drosophila melanogaster [2]; [12]) | olfactory response index (Drosophila melanogaster [2]; [20]) | olfactory response index (Drosophila melanogaster [2]; [13]) | olfactory response index (Drosophila melanogaster [2]; [14]) | olfactory response index (Drosophila melanogaster [2]; [15]) | olfactory response index (Drosophila melanogaster [2]; [16]) | olfactory response index (Drosophila melanogaster [2]; [17]) | olfactory response index (Drosophila melanogaster [2]; [18]) | olfactory response index (Drosophila melanogaster [2]; [19])
1 | OCCc1ccccc1 [2-phenylethanol] | 0.116 ± 0.078 | 0.0893 ± 0.051 | 0.0701 ± 0.021 | 0.0651 ± 0.059 | 0.163 ± 0.03 | 0.0222 ± 0.021 | 0.0551 ± 0.048 | 0.0672 ± 0.04 | 0.0379 ± 0.021 | 0.138 ± 0.096 | 0.125 ± 0.076 | 0.155 ± 0.067 | 0.132 ± 0.06 | 0.127 ± 0.051 | 0.135 ± 0.043 | 0.0352 ± 0.025 | 0.106 ± 0.049 | 0.396 ± 0.15 | 0.5 ± 0.2 | 0.117 ± 0.066 | 0.403 ± 0.12 | 0.526 ± 0.051 | 0.299 ± 0.11 | 0.367 ± 0.17 | 0.414 ± 0.076 | 0.128 ± 0.068 | 0.379 ± 0.17 | 0.381 ± 0.17 | 0.166 ± 0.08 | 0.258 ± 0.074 | 0.414 ± 0.058 | 0.437 ± 0.14 | 0.422 ± 0.2 | 0.0815 ± 0.14 | 0.258 ± 0.2
2 | Cc1cnccn1 [2-methylpyrazine] | 0.457 ± 0.04 | 0.104 ± 0.039 | 0.178 ± 0.049 | 0.155 ± 0.17 | 0.085 ± 0.043 | 0.176 ± 0.094 | 0.293 ± 0.15 | 0.151 ± 0.066 | 0.238 ± 0.096 | 0.261 ± 0.04 | 0.116 ± 0.1 | 0.397 ± 0.041 | 0.305 ± 0.16 | 0.218 ± 0.18 | 0.111 ± 0.044 | 0.1 ± 0.087 | 0.233 ± 0.078 | 0.623 ± 0.14 | 0.415 ± 0.074 | 0.358 ± 0.17 | 0.394 ± 0.084 | 0.527 ± 0.068 | 0.318 ± 0.099 | 0.458 ± 0.14 | 0.674 ± 0.013 | 0.532 ± 0.066 | 0.543 ± 0.082 | 0.159 ± 0.054 | 0.304 ± 0.15 | 0.552 ± 0.3 | 0.478 ± 0.062 | 0.431 ± 0.12 | 0.506 ± 0.13 | 0.381 ± 0.059 | 0.393 ± 0.099
3 | COC(=O)c1ccccc1O [methyl salicylate] | 0.331 ± 0.2 | 0.13 ± 0.099 | 0.0711 ± 0.077 | 0.179 ± 0.09 | 0.249 ± 0.1 | 0.161 ± 0.056 | 0.181 ± 0.16 | 0.173 ± 0.11 | 0.038 ± 0.036 | 0.193 ± 0.15 | 0.159 ± 0.068 | 0.368 ± 0.047 | 0.225 ± 0.13 | 0.14 ± 0.032 | 0.294 ± 0.18 | 0.108 ± 0.042 | 0.147 ± 0.04 | 0.49 ± 0.19 | 0.558 ± 0.091 | 0.114 ± 0.14 | 0.486 ± 0.086 | 0.384 ± 0.081 | 0.523 ± 0.13 | 0.27 ± 0.14 | 0.295 ± 0.068 | 0.356 ± 0.1 | 0.384 ± 0.23 | 0.287 ± 0.066 | 0.381 ± 0.22 | 0.616 ± 0.093 | 0.454 ± 0.19 | 0.654 ± 0.066 | 0.491 ± 0.02 | 0.308 ± 0.16 | 0.63 ± 0.22
